# nsP2pro primary: inhibitors of chikungunya virus nsP2 protease. Q8JUX6. FRET peptide cleavage, nsP2pro, fluorescence 1 h. Potency, µM (doses to about 24.9 µM), actives largely listed as inhibitors. hit rate 1.1% among 31,000. AID 1964107; also: nearly all actives have a fitted effect of over 60% in size
#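 FRET cleavage of 2.5 uM peptide 2 by 150 nM CHIKV protease domain at pH 8.0 (Tris, Tween 20). Compounds at 7 concentrations (up to 25 uM) preincubated 15 min. Fluorescence read after 1 h at room temperature.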
# nsP2 cell sec: cell-based CHIKV nsP2 protease inhibition, secondary; hit rate 10% among 450; shares compounds with nsP2pro primary; cell-based CHIKV nsP2 protease reporter assay; Potency, µM (top dose mostly 51.1 µM), hits mostly inhibitors; also: nearly all actives have a fitted effect of over 70% in size
# NSP2 full ctr: inhibits full-length CHIKV NSP2 enzyme; shares compounds with nsP2pro primary; Full-length CHIKV NSP2 protease enzymatic counterscreen; Potency, µM (top dose mostly 50.7 µM), usual class: inhibitors; hit rate 39% among 410; AID 1964101; also: nearly all actives have a fitted effect of over 65% in size
# Furin counterscr: human furin inhibition, counterscreen for nsP2pro inhibitors; Recombinant human furin enzymatic counterscreen, fluorogenic substrate; shares compounds with nsP2pro primary; Potency, µM (series often up to 50.6 µM), most hits filed as inhibitors; hit rate 6% among 410; AID 1964102
# NS23 peptide cs: nsP2pro inhibition on native NS2/3 peptide substrate. shares compounds with nsP2pro primary. Potency, µM (highest dose often 51 µM), most hits filed as inhibitors. Purified CHIKV nsP2 protease, endogenous NS2/3 peptide cleavage. hit rate 34% among 410. AID 1964103; also: nearly all actives have a fitted effect of over 55% in size
# Papain counter: inhibits papain in a CHIKV nsP2 protease selectivity counterscreen; shares compounds with nsP2pro primary; purified papain protease activity, enzymatic inhibition; Potency, µM (series often up to 51 µM), actives largely listed as inhibitors; hit rate 5% among 410
# nsP2pro conf qHTS: confirmation of CHIKV nsP2 protease inhibitors; hit rate 43% among 410; shares compounds with nsP2pro primary; Potency, µM (top dose mostly 25.5 µM), actives largely listed as inhibitors; CHIKV nsP2 protease enzymatic activity, qHTS; AID 1964105; also: nearly all actives have a fitted effect of over 75% in size
# HCV NS3 4A cs: selectivity counter-screen for CHIKV nsP2 protease inhibitors: HCV NS3/4A. hit rate 20% among 410. AID 1964106. Potency, µM (top dose mostly 50.9 µM), hits mostly inhibitors. shares compounds with nsP2pro primary. HCV NS3/4A protease biochemical counterscreen; also: nearly all actives have a fitted effect of over 55% in size
# Hits are given with their value; – = inactive; ? = inconclusive; ! = not confirmed by another sample. The entries come from a sample that favours hits as a whole. Calls follow the shape of the full dose curve.
SMILES,nsP2pro primary,others
CC(C)(C)CNc1ncnc2ccc(-c3ccc(C(=O)O)o3)cc12,–,
CCN(CC)CCCNc1sc(S(=O)(=O)c2ccccc2)nc1S(=O)(=O)c1ccc(Cl)cc1,–,
C=CC(=O)Nc1cccc(Nc2nc(Nc3ccc(Oc4ccnc(C(=O)NC)c4)cc3)ncc2F)c1,–,
Cc1cc(C(=O)NCC2(COc3ccc(S(C)(=O)=O)cc3)C[C@@H](O)[C@@H](O)C2)n(C)n1 (some centres undefined),–,
Cc1cncc(NC(=S)N2CCN(c3cccc(C(F)(F)F)c3)CC2)c1,–,
CCc1ccc(NCc2cccn2-c2nnc(N3CCCCCC3)s2)cc1,?,nsP2 cell sec=?
COc1ccc([N+](=O)[O-])c(S(=O)(=O)c2ccc(Cl)cc2)n1,6.31µM,nsP2 cell sec=2.06µM;NSP2 full ctr=23.1µM;Furin counterscr=–;NS23 peptide cs=5.8µM;Papain counter=–;nsP2pro conf qHTS=–;HCV NS3 4A cs=–
CN(CC(=O)NCc1ccc(F)cc1)S(=O)(=O)c1ccc2[nH]c3c(c2c1)CCCC3,–,
O=C(Nc1ccc(Cl)c(S(=O)(=O)N2CCOCC2)c1)c1ccc(S(=O)(=O)N2CCCCC2)cc1,–,
CC(C)C[C@H](NC(=O)CNC(=O)c1cc(Cl)ccc1Cl)B1OC(=O)C(CC(=O)O)(CC(=O)O)O1,–,
Cc1nn(CCC#N)c(C)c1[C@@H]1C=C[C@@H](NCc2ccc(C(C)C)cc2)C1,?,nsP2 cell sec=–;NSP2 full ctr=5.95µM;Furin counterscr=–;NS23 peptide cs=16.8µM;Papain counter=–;nsP2pro conf qHTS=11.6µM;HCV NS3 4A cs=4.21µM
Cc1cc(NC(=O)Nc2ccc(F)c(F)c2)n(-c2ccccc2)n1,–,
CC(C)[C@H]1CC[C@H](C)C[C@H]1O,–,
Cc1nn(-c2ccc(F)cc2)c(C)c1[C@@H]1C=C[C@@H](NCc2ccc(C(C)C)cc2)C1,–,
CO[C@H]1C(=O)N(C(C)C)[C@H]1C1CCN(S(=O)(=O)c2ccc3c(c2)CCC3)CC1,–,
CC1(C)[C@H](Cc2cc(COc3ccccc3)on2)C[C@@H]1NC1CCC1,–,
NS(=O)(=O)C#Cc1ccccc1,7.9µM,nsP2 cell sec=?;NSP2 full ctr=13µM;Furin counterscr=–;NS23 peptide cs=?;Papain counter=–;nsP2pro conf qHTS=6.3µM;HCV NS3 4A cs=–
CCCC1CCC(C(=O)Nc2ccc(S(=O)(=O)Nc3nccs3)cc2)CC1 (centres undefined),–,
CC(Cc1ccc(O)c(O)c1)C(C)Cc1ccc(O)c(O)c1 (centres undefined),9.9µM,nsP2 cell sec=–;NSP2 full ctr=29µM;Furin counterscr=–;NS23 peptide cs=21µM;Papain counter=–;nsP2pro conf qHTS=8µM;HCV NS3 4A cs=–
Cc1cccc(N(C)C(=O)CN(C)S(=O)(=O)c2ccc3[nH]c4c(c3c2)CCCC4)c1,?,nsP2 cell sec=–
CC(=O)Nc1cccc2c1c(Sc1ccc(Cl)cc1)c(C)n2CC(=O)O,9.9µM,nsP2 cell sec=–;NSP2 full ctr=–;Furin counterscr=–;NS23 peptide cs=–;Papain counter=–;nsP2pro conf qHTS=–;HCV NS3 4A cs=–
COc1ccc(CN2CCCC3(C2)C(=NC2CCCCC2)NC(=O)N3c2cccnc2)cc1 (centres undefined),–,
CSc1nc(=O)c2c(n1C)NC(=O)CC2c1cc(F)cc(F)c1 (centres undefined),–,
O=C(NCCCc1ccccc1)c1nc2sccn2c1-c1cccc(C(F)(F)F)c1,–,
COc1ccc(NC(=O)c2cc(-c3ccc(C)c(C)c3)nc3ccccc23)cc1,–,
SMILES,nsP2pro primary,others
COc1ccc(-c2nc3ccccc3s2)cc1OC,–,
O=C(c1cnc2n1CCN(CCc1ccccc1)CC2)N1CCC(c2ccccc2)CC1,–,
CC(C)CC(=O)O[C@@H]1OC=C(CO[C@@H]2O[C@H](CO[C@@H]3O[C@H](CO)[C@@H](O)[C@H](O)[C@H]3O)[C@@H](O)[C@H](O)[C@H]2O)[C@H]2C[C@H](O)[C@@H](CO)[C@@H]12,–,
Cc1ccc(OCC(=O)c2ccc3c(c2)N(CCCC(=O)N2CCCC2)C(=O)CO3)cc1C,–,
OCC1OC(c2ccc(Cl)c(Cc3ccc(OC4CCOC4)cc3)c2)C(O)C(O)C1O (centres undefined),–,
Cc1ccnc(NC(=S)N2CCc3ccccc3C2)c1,–,
CCC1CCCCN1C(=O)c1nn(-c2ccc(OC)cc2)c(=O)c2c1c1ccccc1n2C (centres undefined),–,
Brc1ccc(-c2ccc(C3Nc4cccc5cccc(c45)N3)o2)cc1,–,
O=C(NC1CCCc2c1cnn2-c1ccc(F)cc1F)C1CC1 (centres undefined),–,
O=C1CO[C@H]2CN(Cc3ncc[nH]3)C[C@H]2N1Cc1ccc(F)cc1,–,
Cn1cc(-c2cc3c(N4CCN(c5ncc([C@@](C)(N)c6ccc(F)cc6)cn5)CC4)ncnn3c2)cn1,–,
O=c1ccc2ccc3occc3c2o1,–,
Fc1ccccc1N1CCN(c2ncc3c(n2)CCN(Cc2ccc(Br)s2)C3)CC1,–,
Cc1ncc(COP(=O)(O)O)c(C=O)c1O,?,nsP2 cell sec=–;NSP2 full ctr=–;Furin counterscr=–;NS23 peptide cs=–;Papain counter=–;nsP2pro conf qHTS=–;HCV NS3 4A cs=–
Cc1ccc(C)c(N2CCN(C(=O)Cn3ncc4ccsc4c3=O)CC2)c1,–,
CC(O)(C#Cc1ccc2c(c1)N(c1nc(N)ncc1Cl)CC2)c1nccs1 (centres undefined),5.01µM!,nsP2 cell sec=2.06µM;NSP2 full ctr=7.3µM;Furin counterscr=?;NS23 peptide cs=14.6µM;Papain counter=–;nsP2pro conf qHTS=2.25µM;HCV NS3 4A cs=?
Oc1cc(CNC(=S)/C=C/c2cc(O)c(O)c(Br)c2)cc(O)c1O,5.56µM,nsP2 cell sec=0.224µM;NSP2 full ctr=14.6µM;Furin counterscr=?;NS23 peptide cs=6.51µM;Papain counter=?;nsP2pro conf qHTS=5.04µM;HCV NS3 4A cs=3.66µM
COc1ccc2c(C(=O)c3ccc(Cl)cc3)c(C)n(CC(=O)O)c2c1,–,
O=c1cc(-c2cccnc2)oc2c(NCCc3ccccn3)nccc12,–,
CN(CC(=O)N1CCC(CCOc2ccc(F)cc2)C1)S(=O)(=O)c1ccc2c(c1)oc(=O)n2C (centres undefined),–,
Cc1cc(C)cc(N2CCN(C(=S)Nc3cc(C)cc(C)n3)CC2)c1,–,
Fc1cnc(-c2ccccc2C(F)F)nc1NCc1ccc(-n2ccnn2)cc1,–,
Fc1ccc(NC(=S)Nc2nnc(-c3ccncc3)s2)cc1C(F)(F)F,–,
Cn1ccc(C(=O)NCc2nnc3n2C(C(=O)NCC2CC2)CC3)n1 (centres undefined),7.9µM,nsP2 cell sec=–;NSP2 full ctr=?;Furin counterscr=–;NS23 peptide cs=?;Papain counter=–;nsP2pro conf qHTS=?;HCV NS3 4A cs=11µM
Cc1cnc(-c2ccccc2C(C)C)nc1NCc1ccc(-c2nn[nH]n2)cc1,–,
COc1ccc([N+](=O)[O-])c(S(=O)(=O)c2ccccc2)n1,2.24µM,nsP2 cell sec=1.83µM;NSP2 full ctr=13µM;Furin counterscr=?;NS23 peptide cs=3.26µM;Papain counter=–;nsP2pro conf qHTS=5.65µM;HCV NS3 4A cs=?
